In all, about 2,100 compounds went through this assay and about 760 (36%) were called active. The list is a sample of the results. A number with no mark means an inactive call.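 Rule for the calls: active = thallium-flux fluorescence traces judged by eye to show enhanced or reduced glutamate response, manual score 1 or -1, so both directions (some results past the limit were not filed as active); inactive = the rest, including fluorescent or raised-baseline compounds.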

A short description of this experiment: non-GIRK thallium flux modulation in mGlu8 cells, confirmation, counter-screen for GIRK activator project, cell-based, HEK-293 rmGlu8, no GIRK (AID 623868).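 Note: extra codes mark interference with 3 for fluorescent and 4 for baseline rise.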 Particulars: thallium flux fluorescence, at 10 µM, actives lie on both sides, codes: 1 enhancer, -1 blocker, 0 none, thallium stimulus containing EC20 glutamate.
In the case of `COc1cc(/C=C(\C#N)C(=O)Nc2cccnc2)ccc1OC(C)C`, the manual score was 0.
On to `Cn1c(=O)cc(OCCCC(=O)NCc2ccc3c(c2)OCO3)c2ccccc21`, for which the manual score is 0.
Consider `CCN(C(=O)c1cc(Cl)ccc1OC)C1CCCCC1`, for which the manual score is 0.
For the molecule `O=C(Nc1ccccc1-c1nnn(CC(=O)N2CCc3ccccc3C2)n1)C1CCC1`, the manual score is -1 (active).
On to `Cc1ccc(Cn2c(SCC(=O)N3CC(=O)Nc4ccccc43)nc3ccccc3c2=O)cc1`, for which the manual score is 1 (active).
For `COc1cccc(C(=O)Nc2nc(-c3ccccc3)c(-c3ccccc3)o2)c1`, the manual score was 1 (active).
In the case of `CCc1ccc(C(=O)OCC(=O)Nc2cccc(S(=O)(=O)NC3=NCCCCC3)c2)cc1`, the manual score was 0.
Consider `c1cn(CC2(Cn3ccnc3)COC2)cn1`, for which the manual score was 0.
Consider `O=C(COc1ccccc1)NC(=S)Nc1ccc2c3c(cccc13)CC2`, for which the manual score was 1 (active).
The figure for `CCCn1c(=N)n(CCOc2ccc(OC)cc2)c2ccccc21` is 0; for `COc1ccc(Br)cc1CNC(=O)Nc1cccs1` it is 0; for `O=C(CNC(=S)NC(=O)c1ccco1)c1ccccc1` it is 1 (active).
On to `Cc1ccc(/C=N/Nc2nc(Cl)c(Cl)cc2Cl)s1`, for which the manual score is 1 (active).
Take `Cc1ccc(-c2nnn(CC(=O)NC3CC4CCC3C4)n2)cc1` (configuration not stated): the manual score was 0.
As for `Cc1cc(/C=c2/sc3nc4ccccc4n3c2=O)c(C)n1-c1ccccn1`, the manual score was 0.
With `S=C(Nc1ccc(Oc2ccccc2)cc1)NC1CCCC1`, the manual score was 0.
Turning to `O=c1c2c(nc3c(-c4ccccc4)c[nH]n13)CCCC2`, the manual score was 1 (active).
Regarding `O=C(CSc1ccc2ccccc2c1Br)Nc1cccc(S(=O)(=O)NC2=NCCCCC2)c1`, the manual score was 1 (active).
Take `C=CCn1c(SCC(=O)Nc2sc(C)c(C)c2C(=O)OCC)nnc1-c1sc(N)nc1C`: the manual score is -1 (active).
As to `Cc1cc2[nH]c(=O)c3ccccc3n2n1`, the manual score is 0.
The figure for `O=C(COc1ccccc1)NC(=S)Nc1cccc([N+](=O)[O-])c1` is 1 (active).
`O=C(CC(=O)c1ccccc1O)c1cccc(F)c1`: the manual score is 1 (active).
In the case of `CCc1cc2cc(C)ccc2nc1SCC(=O)N1CCN(C(=O)c2ccco2)CC1` it was 0; in that of `Oc1cccc(Nc2nc(NCC3CCCO3)c3ccccc3n2)c1` (configuration not stated), 0; in that of `COc1ccc(/C=C2\C(=O)NC(=S)N2C(=O)c2ccc(F)cc2)cc1`, 1 (active).
Regarding `CC(C)C1Cc2c(sc3[nH]c(=S)n(Cc4ccccc4)c(=O)c23)CO1` (configuration not stated), the manual score is 1 (active).
On to `Cc1ccc(NC(=O)COC(=O)CCC(=O)c2ccc(Cl)cc2)cc1S(=O)(=O)N(C)C`, for which the manual score is 0.
For the molecule `CS(=O)(=O)N(CCc1ccccc1)CC(=O)NCc1ccc2c(c1)OCO2`, the manual score was 0.
`COC(=O)c1cc2sccc2n1CC(=O)N1CCCc2ccccc21`: the manual score was 0.
Turning to `N/C(=N/O)c1nc(N2CCCC2)nc(N(c2ccccc2)c2ccccc2)n1`, the manual score was 0.
The figure for `CCOC(=O)c1c(NC(=S)NC)sc2c1CC(C)(C)SC2` is 1 (active); for `Cc1cccc(C(=O)N2CCC(Cc3ccccc3)CC2)c1[N+](=O)[O-]` it is 0.
The figure for `CCOC(=O)c1c(C)c(C(=O)N2CCc3ccccc3C2)c(C)n1CC` is 0; for `c1ccc(Cc2nnc(-c3ccccc3)o2)cc1` it is 0.
As for `O=C(CSc1nc(CCC2CCCC2)nc2ccccc12)NCc1ccc2c(c1)OCO2`, the manual score is 0.5.
Take `CCC(=O)c1ccc(N2CCN(C(=O)c3cc([N+](=O)[O-])ccc3N3CCN(C)CC3)CC2)c(F)c1`: the manual score was 0.
In the case of `CCC(NC(=O)c1ccccc1O)c1ccccc1` (configuration not stated), the manual score was 0.
In the case of `Cc1nn(-c2ccccc2)c(OC(=O)c2cccs2)c1S(=O)(=O)c1ccccc1` it was 0; in that of `Cc1ccc(OCC(O)Cn2c(=N)n(Cc3ccccc3)c3ccccc32)cc1` (configuration not stated), 0.
Consider `COc1ccc(C)cc1NC(=O)C(=O)NNC(=O)c1ccco1`, for which the manual score was 1 (active).
As for `Cc1ccc2cccc(S(=O)(=O)N3CCN(c4ccccc4F)CC3)c2n1`, the manual score is 0.
As to `CCC(C)NC(=O)CSc1nc2ccccc2c(=O)n1Cc1ccc(OC)cc1` (configuration not stated), the manual score is 1 (active).
For the molecule `COc1ccc(C(=O)NC(=S)NC(C)C)cc1Br`, the manual score was 0.5.
In the case of `S=c1[nH]nc(-c2ccco2)n1/N=C/c1ccc(Br)s1` it was 1 (active); in that of `c1ccc(-c2nnc3n2NC(c2ccc4c(c2)OCO4)S3)cc1` (configuration not stated), 1 (active); in that of `Cc1ccccc1-n1nnc2c(=O)oc3ccccc3c21`, -1 (active).
Regarding `CCn1c2ccccc2c2cc(/C=N/n3cn[nH]c3=S)ccc21`, the manual score is 1 (active).
For `Cc1ccc(Cl)cc1NC(=S)NCc1cccn1C`, the manual score is 0.
Turning to `COc1ccc(NC(=O)C(=O)NNC(=O)c2cccs2)c(OC)c1`, the manual score was 1 (active).
Regarding `O=C(NC(NC(=S)Nc1ccc(Cl)cc1Cl)C(Cl)(Cl)Cl)c1cccc([N+](=O)[O-])c1` (configuration not stated), the manual score was 1 (active).
The figure for `CC1CCCN(Cc2cccc(Oc3ccccc3)c2)C1` (configuration not stated) is 0; for `CN1CCN(S(=O)(=O)c2cccc(S(=O)(=O)c3cccc(S(=O)(=O)N4CCN(C)CC4)c3)c2)CC1` it is 0; for `Cc1ccc2c(Cl)cc(Cl)c(OCC(=O)NCc3ccco3)c2n1` it is 1 (active).
Regarding `Brc1ccc(-c2nnc3c4ccccc4nc(N4CCOCC4)n23)cc1`, the manual score is 0.
On to `Clc1ccc(OCCn2ccnc2)c(Cl)c1`, for which the manual score is 0.
Regarding `COCCn1c(CN(Cc2ccccc2)Cc2ccccc2)nc2c1c(=O)n(C)c(=O)n2C`, the manual score is 0.
Regarding `CCn1c(-c2cc(-c3cccc(OC)c3)nc3ccccc23)n[nH]c1=S`, the manual score was 0.5.
For `Brc1ccccc1C1=Nn2c(nnc2-c2ccccc2)SC1`, the manual score was 0.
As for `COc1cc(OC)cc(-c2nnc(Nc3nc4c(F)cccc4s3)o2)c1`, the manual score is 1 (active).
The figure for `CCC1(C)Cc2c(sc3c2c(=O)n(C)c2nnc(SCc4ccc5c(c4)OCO5)n32)CO1` (configuration not stated) is 0.
In the case of `O=C(CSc1nnnn1-c1ccc(O)cc1)Nc1cccc(S(=O)(=O)N2CCCC2)c1` it was 0; in that of `CCOC(=O)N1CCN(C(=O)CSc2nc3c(c(=O)n2-c2ccccc2OC)SCC3)CC1`, -1 (active); in that of `CCOc1ccc(-c2nc(-c3cccnc3)no2)cc1OCC`, 0.
The figure for `Cc1ccc(C)c(Nc2c([N+](=O)[O-])cc(C(=O)N3CC(=O)Nc4ccccc43)cc2[N+](=O)[O-])c1` is 0.
For `O=C(NCc1cccs1)c1cccnc1C(=O)O`, the manual score was 0.
The figure for `Cc1cc(NC(=O)CSc2nc3ccsc3c(=O)n2NC(=O)c2ccccc2)no1` is 0; for `N#CC(c1cccc(Cl)c1)c1ccc2c(C(F)(F)F)cc(C(F)(F)F)nc2n1` (configuration not stated) it is 0; for `CCCc1ccc(OCC(=O)NNC(=S)NC(=O)c2ccco2)cc1` it is 1 (active).
On to `Cc1c(Cl)cccc1NC(=S)/C(=C(\[O-])c1ccc(Cl)s1)[n+]1ccccc1`, for which the manual score is 0.
As for `CCCCC(=O)Nc1ncc2c(n1)CC(C)(C)CC2=O`, the manual score was 0.
In the case of `FC(F)(F)c1ccc2nnc(-c3c(Cl)cccc3Cl)n2c1` it was 0.
As for `C=COCCNC(=O)Nc1ccc(Cl)c(Cl)c1`, the manual score is 0.
The figure for `Cc1ccc(OCC(=O)NNC(=O)C(C)Sc2ncnc3sc(C)c(C)c23)cc1` (configuration not stated) is 1 (active); for `CN1CCN(Cc2cccc(Oc3ccc(Cl)cc3)c2)CC1` it is 0; for `O=C(Cc1cccs1)Nc1cccnc1` it is 0.
Consider `FC(F)(F)c1cnc(NNC(=S)Nc2ccccc2Cl)c(Cl)c1`, for which the manual score was 1 (active).
On to `O=C(NC(=S)Nc1ccccc1N1CCCCC1)c1ccco1`, for which the manual score was 0.
As to `COc1cccc(-c2cc(C(=O)NC3CCCC3)no2)c1`, the manual score is 0.
Take `O=C(O)C1C2C=CC(C2)C1C(=O)NCCc1cccc(Cl)c1` (configuration not stated): the manual score is 0.
In the case of `Cc1cccc(NC(=S)NC(=O)c2cc(-c3ccccc3)nc3ccccc23)c1` it was 0.
For the molecule `Cc1nc2ccccn2c1-c1csc(NCc2ccco2)n1`, the manual score was -0.5.
Consider `CC(C)CC(NS(=O)(=O)c1ccc2c(c1)oc(=O)n2C)C(=O)NC1CCCc2ccccc21` (configuration not stated), for which the manual score is 0.
For `O=C(NC(Nc1nc2ccc([N+](=O)[O-])cc2s1)(C(F)(F)F)C(F)(F)F)c1ccccc1`, the manual score was 1 (active).
`c1ccc2c(NC3CCCC3)nnc(NC3CCCC3)c2c1`: the manual score is 0.
The figure for `Cc1cccc(/C=c2\s/c(=C\C(=O)C(C)(C)C)[nH]c2=O)c1` is 0; for `Cc1ccccc1N=Nc1c(C)[nH]n(C(N)=S)c1=O` it is 1 (active).
As to `CCCCCc1nnc(NC(=O)Cc2cccs2)s1`, the manual score is 0.
Take `Cn1sc(NC(=O)c2cccc(Cl)c2)nc1=O`: the manual score was -1 (active).
As for `Cc1cccc(NC(=S)NC(=O)c2cccs2)n1`, the manual score is 1 (active).
Turning to `COc1cccc2sc(Nc3nnc(-c4cccs4)o3)nc12`, the manual score is 1 (active).
Regarding `O=C(Nc1cccc(Cl)c1)Nc1nccs1`, the manual score is 0.
As for `CCCCN(C)C1=CC2=CC(=C(C#N)C#N)CCC2CC1` (configuration not stated), the manual score is 3.
In the case of `Cc1cccc(-n2ncc3c(NCCc4ccc(S(N)(=O)=O)cc4)ncnc32)c1` it was 0.
Take `CCOc1ccc(NC(=O)Nc2cccs2)cc1`: the manual score was 0.
The figure for `CC(C)CC(=O)NC(=S)N(Cc1ccccc1)Cc1ccccc1` is 1 (active); for `O=C(Nc1ccccc1)Nc1nccs1` it is -0.5.
The figure for `COc1ccc(C(=O)N/N=C/c2ccc3cccc(OCc4ccccc4)c3n2)cc1` is 1 (active).
On to `CCOC(=O)C1=C(C)N=C2SCCC(=O)N2C1c1sccc1C` (configuration not stated), for which the manual score was -1 (active).
In the case of `COCCCNCCCOc1ccc(Cl)cc1Br` it was 0.
As to `CC(C)(C)c1ccc(C(=O)NC(=S)Nn2cnnc2)cc1`, the manual score is 0.
As for `CCC1CCCN1Cn1cnc2c([nH]c3ccc(OC)cc32)c1=O` (configuration not stated), the manual score is 0.
With `Cc1ccc(/C(O)=C2\C(=O)C(=O)N(c3cc(C)on3)C2c2cccc(Br)c2)cc1` (configuration not stated), the manual score was -1 (active).
On to `Cc1cnc(NC(=O)COc2ccccc2Cl)s1`, for which the manual score is 0.
In the case of `O=C(NC(=S)Nc1cc(C(F)(F)F)ccc1Cl)c1ccccc1`, the manual score is 0.
For the molecule `CCC/C(=N/NC(=O)c1cccc(Cl)c1)c1ccccc1`, the manual score is 1 (active).
In the case of `Oc1ccc2ccccc2c1N=Nc1ccccn1`, the manual score is 1 (active).
With `Cc1cccc(C(=O)NC(=S)NNC(=O)c2ccccc2Cl)c1`, the manual score is 1 (active).

Source of the values: PubChem BioAssay AID623868 (Vanderbilt High Throughput Screening Facility, 2012).
